High-throughput results as filed in PubChem BioAssay.
TDP1 cell CPT: DT40-hTDP1 cell growth loss with CPT; Potency, µM (highest dose often 46.2 µM), inactives show top-dose activity change, negative = growth inhibition, usual class: inhibitors; AID 686979; chicken DT40 Tdp1-/-;hTDP1 cells + 20 nM CPT, ATP luminescence, 48 h; hit rate 12% among 420,000; note: nearly all actives have a fitted effect of over 55% in size
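Chicken DT40 Tdp1-/- cells stably complemented with human TDP1 were seeded at 400 cells/well in medium containing 20 nM camptothecin, exposed to pin-transferred compounds, and grown at 37 °C for at least 48 hr. Viability was read as ATP luminescence.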
KB-V1 cytotox: KB-V1 MDR subline cytotoxicity. AID 1347076. Potency, µM (titrated, usually from 46.1 µM), actives largely listed as cytotoxic. hit rate 3.4% among 400,000. KB-V1 MDR cells viability, CellTiter-Glo, 72 h; note: nearly all actives have a fitted effect of over 60% in size
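In this primary screen, KB-V1 cells overexpressing P-gp are incubated with library compounds (lowest to highest concentration) for 72 h at 37 degrees C before a luminescent ATP viability read.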
HT1080 IDH1KD tx: kills HT-1080 cells with IDH1 knockdown; Potency, µM (highest dose often 46.1 µM), without a hit: at the top dose activity, negative = toxicity, usual class: cytotoxic; HT-1080 IDH1 knockdown viability, ATP luminescence, 48 h; AID 686971; hit rate 2% among 360,000;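 note: 0% = DMSO wells and -100% = cell-free medium wells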
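HT-1080-IDH1KD cells (IDH1 knocked down), 750/well in RPMI with 5% FBS, treated with compound 48 h at 37 degrees C. Viability by CellTiter-Glo luminescence, normalised to DMSO and no-cell wells; concentration-response curves classed.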
HT1080NT lethal: kills 2HG-producing HT-1080-NT fibrosarcoma cells; HT-1080-NT fibrosarcoma viability, CellTiter-Glo ATP luminescence, 48 h; Potency, µM (highest dose often 46.1 µM), for the others: at the top dose activity, negative = less viability, most hits filed as cytotoxic; hit rate 1.6% among 360,000; AID 686970;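 note: NT is the 2HG producing partner of a matched IDH1 knockdown line; 0% = DMSO-treated cells and -100% = media-only wells without cells; nearly all actives have a fitted effect of over 55% in size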
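Viability of the 2HG-overproducing fibrosarcoma line after 48 hours of compound exposure at 37 degrees C was determined by luminescence with CellTiter-Glo, and concentration-effect curves were then fitted and categorized.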
KB-3-1 cytotox: KB-3-1 parental cell cytotoxicity; KB-3-1 viability, CellTiter-Glo ATP luminescence, 72 h; Potency, µM (doses to about 46.1 µM), usual class: cytotoxic; hit rate 1.4% among 400,000; AID 1347075; note: nearly all actives have a fitted effect of over 60% in size
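KB-3-1 cells, DMEM (no phenol red) + 10% FBS; compound by pin transfer, 72 h, 37 °C. Readout: CellTiter-Glo luminescence after 10 min. Data normalized, curve-fitted.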
TDP1 cell noCPT: qHTS for Inhibitors of human tyrosyl-DNA phosphodiesterase 1 (TDP1): qHTS in cells in absence of CPT; DT40 Tdp1-/- hTDP1 cells, no CPT, ATP luminescence, 48 h; Potency, µM (doses to about 46.2 µM), for inactives: top-dose activity change, negative = growth inhibition, most hits filed as inhibitors; hit rate 15% among 420,000; note: nearly all actives have a fitted effect of over 55% in size
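Stably hTDP1-transfected Tdp1-null chicken DT40 cells were treated with library compounds minus camptothecin and grown for at least 48 hr at 37 °C, after which cellular ATP was quantified by luminescence.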
Numbers without * were called inactive; i = inactive; ? = inconclusive; . = not tested or not shown; ! = not active in a repeat. Sampled rows, rich in hits. Any-hit rate of the full collection: about 19%. Calls come from the whole dose curve; as a rule, active = well fitted curve in the direction sought with a large enough effect; inconclusive = small, poorly fitted or top-dose-only effect, or another doubt; inactive = no such curve, though single readings can be large; an effect the other way counts as inactive or inconclusive. Unless noted, % is set by controls: 0 for no effect and ±100 for the full control effect; potency is the fitted concentration of half-maximal effect.

SMILES	TDP1 cell CPT	KB-V1 cytotox	HT1080 IDH1KD tx	HT1080NT lethal	KB-3-1 cytotox	TDP1 cell noCPT
O=C(COc1ccc(-n2cnnn2)cc1)Nc1cc(Cl)cc(Cl)c1	-22.3%	i	?	?	?	?
COC(=O)c1ccc(N=c2sc(C(=O)OC)cc(=O)n2C)cc1	20.6µM*	?	9.0%	-3.5%	i	25.9µM*
O=C(CN1C(=O)NC2(CCCC2)C1=O)NNC(=O)c1ccccc1	-4.6%	i	2.0%	2.5%	i	-12.9%
CCCC(=O)NC(c1ccco1)c1cc([N+](=O)[O-])c2cccnc2c1O (configuration not stated)	-7.0%	?	-22.4%	-8.5%	?	-22.5%
CCOc1cc2c(cc1OCC)C(CC(=O)O)N(C(=O)Nc1ccc(Br)c(C)c1)CC2 (configuration not stated)	-11.6%	.	.	.	.	?
COc1ccc(-c2csc(NC(=O)c3cc(C)oc3C)n2)cc1OC	?	?	-21.8%	-4.1%	?	18.4µM*
O=C(N/N=C/c1c(O)n(Cc2ccco2)c(=O)[nH]c1=O)c1ccccc1	14.5%	i	7.3%	-1.0%	i	4.1%
CCCOc1cccc(C2c3c(oc4ccccc4c3=O)C(=O)N2c2nncs2)c1 (configuration not stated)	14.6µM*	.	.	.	.	?
CC(C)(C)C(=O)N1CCN(c2nc3ccccc3s2)CC1	-22.6%	i	-10.7%	?	i	?
Cc1ccccc1Cn1nc(C)c(NC(=O)/C=C/c2cnn(C)c2)c1C	-9.7%	i	0.2%	3.6%	i	?
Cc1cc(C)nc(NC(=NCc2ccc3c(c2)OCO3)NC(=O)Nc2ccccc2)n1	5.17µM*	i	?	-27.1%	i	4.61µM*
CCNc1ncc2nc(-c3cccs3)c(=O)n(C)c2n1	7.3%	.	.	.	.	2.3%
CC1=CC(C)(C)N(C(=O)c2ccc(F)cc2)c2cc3c(cc21)OCO3	?	13µM*	4.0%	-0.9%	20.6µM*	?
Cc1cc2nc3c(=O)n(CCc4ccccc4)c(=O)[nH]c3nc2cc1N	-22.5%	i	24.8%	-4.5%	i	20.6µM*
O=C(Nc1ccc(-c2csc(Nc3ccccc3)n2)cc1)c1ccccc1	25.9µM*	i	-8.0%	-6.5%	?	20.6µM*
CC(=O)c1ccc(NC(=O)CCc2nc3sc4c(c3c(=O)[nH]2)CCCC4)cc1	?	?	-9.8%	-21.1%	i	?
Cc1ccc(C)c(NC(=O)Cn2cc(C(=O)c3cccs3)c3ccccc32)c1	18.4µM*	i	.	.	i	20.6µM*
O=C(CN(CCO)c1ccccc1)Nc1ccc(Cl)c(S(=O)(=O)N2CCOCC2)c1	?	i	-26.3%	6.7%	i	?
Cc1ccccc1Oc1nc2c(C)cccn2c(=O)c1/C=C(\C#N)C(=O)NC1CCS(=O)(=O)C1 (configuration not stated)	11.6µM*	i	13µM*	?	i	20.6µM*
NC(=S)N/N=C/c1ccccc1OCCSc1ccc(Cl)cc1	13µM*	?	?	?	?	14.6µM*
O=S1(=O)CCO[C@H]2CCCC[C@@H]2N1Cc1ccccc1F	?	i	.	.	i	?
O=C(CN1CCCC1)Nc1cc(C(F)(F)F)ccc1Cl	4.2%	i	18.3%	?	i	-4.3%
Nc1nc(NCC2CCCO2)nc(Nc2ccccc2)c1[N+](=O)[O-] (configuration not stated)	?	10.3µM*	-7.5%	0.6%	i	?
Clc1ccc2nc(N3CCNCC3)nc(-c3ccccc3)c2c1	18.4µM*	18.4µM*	19.6%	-10.5%	?	9.2µM*
C=C(C)c1cccc(C(C)(C)NC(=O)N(Cc2ccccc2)Cc2ccco2)c1	16.4µM*	?	?	-23.8%	i	20.6µM*
SMILES	TDP1 cell CPT	KB-V1 cytotox	HT1080 IDH1KD tx	HT1080NT lethal	KB-3-1 cytotox	TDP1 cell noCPT
COc1ccc(S(=O)(=O)CC(=O)c2cc3cc(Br)ccc3oc2=O)cc1	?	?	-4.4%	7.3%	i	11.6µM*
O=[N+]([O-])c1ccc(/C=N/Nc2nc(N3CCCC3)nc(N3CCCC3)n2)o1	23.1µM*	20.6µM*	?	?	i	?
O=S(=O)(c1ccc(-c2csc(Nc3ccc(F)cc3)n2)cc1)N1CCCC1	11.6µM*	i	?	?	i	11.6µM*
CCCc1nn(C)c(C(=O)Nc2ccccc2)c1Cl	-21.2%	18.4µM*	8.4%	16.5%	i	-25.4%
O=C(Cn1ncc2c3ccccc3n(Cc3ccccc3F)c2c1=O)NCC1CCCO1 (configuration not stated)	?	i	-9.5%	-9.3%	i	?
CN1N=C2c3ccccc3CCCC2C1c1ccc(F)cc1 (configuration not stated)	-23.0%	i	-17.4%	-15.7%	i	?
COc1ccccc1NC(=O)CSc1oc(-c2ccco2)nc1S(=O)(=O)c1ccc(C)cc1	23.1µM*	i	.	.	i	?
CCCC(=O)NC(c1ccc(C(C)C)cc1)c1ccc2cccnc2c1O (configuration not stated)	5.17µM*	?	?	-9.3%	5.17µM*	2.31µM*
COc1cccc(OC)c1C(=O)N1CCN(S(=O)(=O)c2ccc(C)cc2)CC1	-17.3%	i	5.8%	4.0%	i	-24.8%
O=S1(=O)NC(C2CC2c2ccccc2)CCO1 (configuration not stated)	?	i	11.2%	9.5%	i	-8.7%
Cc1ccc(Cn2c(C(=O)O)c(CNCCc3cccs3)c3ccc(C)cc32)cc1	?	?	.	.	i	-20.8%
CCOC(=O)C1C(=O)C=C(c2ccc(C)cc2)CC1c1ccccc1 (configuration not stated)	?	?	-16.4%	-22.1%	i	?
CC(/C=C/c1ccc(C)o1)=C\C(=O)O	11.6µM*	i	-3.7%	4.7%	i	18.4µM*
CC(C)CCNc1nc(N)c([N+](=O)[O-])c(NCC2CCCO2)n1 (configuration not stated)	14.6µM*	?	-2.1%	-12.3%	i	?
CCCC(=O)C1=C(c2ccc(C)cc2)N(C(=O)CCC)n2cnnc2S1	?	.	.	.	.	16.4µM*
